# From PubChem BioAssay (NCATS)
# Values joined by “and” are separate entries in the source; they are usually repeats but may differ in a detail not shown here. Equal entries are not always repeated. Records with an inconclusive call do not appear. Entries that show only a call come without a potency. Active and inactive are the calls of the source. Unless noted, the call rests on the fitted dose curve; in most records, active means well fitted curve in the direction sought with a large enough effect; inconclusive means small, poorly fitted or top-dose-only effect, or another doubt; inactive means no such curve, though single readings can be large; an effect the other way counts as inactive or inconclusive.
# What was measured:
# [1] = Cellular Toxicity (caspase-3) Jurkat (AID 655); conditions: Jurkat caspase-3 activation, luminescence; caspase-3 activation: at 92.2 µM (top of the series), DMSO = 0%, tamoxifen = 100%;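 further: cells exposed to compound for 16 h at 37 °C before reading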
# In short: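 Jurkat cells (5000/well) in complete medium were treated with compounds for 16 hr at 37 °C, then Caspase-Glo 3/7 luminescence was read after 20 min at room temperature. Data normalized to DMSO (basal) and 100 uM tamoxifen (100%); AC50 from Hill fit.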
# [2] = biological target: Vitamin D3 receptor (Homo sapiens) (UniProt P11473); assay: qHTS assay for small molecule agonists of vitamin D receptor signaling (AID 588543; calls by dose curve)
# Chain of Vitamin D3 receptor (Homo sapiens) (P11473 whole entry, looked up): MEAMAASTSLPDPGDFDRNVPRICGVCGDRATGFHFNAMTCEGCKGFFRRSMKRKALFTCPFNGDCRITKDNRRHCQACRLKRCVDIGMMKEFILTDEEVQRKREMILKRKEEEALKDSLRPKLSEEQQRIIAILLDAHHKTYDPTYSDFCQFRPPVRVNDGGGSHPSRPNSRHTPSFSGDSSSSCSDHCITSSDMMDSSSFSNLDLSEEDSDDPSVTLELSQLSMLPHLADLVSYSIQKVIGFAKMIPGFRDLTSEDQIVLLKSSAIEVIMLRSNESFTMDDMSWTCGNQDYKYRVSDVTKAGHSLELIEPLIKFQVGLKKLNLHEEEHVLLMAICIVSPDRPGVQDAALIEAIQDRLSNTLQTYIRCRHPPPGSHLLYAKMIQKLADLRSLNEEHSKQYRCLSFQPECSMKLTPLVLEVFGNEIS
# In short: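 GeneBLAzer VDR-UAS-bla HEK293T cells in 2% charcoal-stripped FBS medium were dosed with compound titrations for 16 h at 37 °C; CCF4 β-lactamase readout (405 nm ex, 460/530 nm em). EC50 and efficacy from Hill fits, normalized to 50 nM calcitriol (100%) and DMSO (0%).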
# [3] = biological target: Thyroid hormone receptor beta (Homo sapiens) (UniProt P10828); assay: qHTS assay for small molecule agonists of thyroid hormone receptor beta signaling (AID 588545; calls by dose curve)
# Chain of Thyroid hormone receptor beta (Homo sapiens) (P10828 whole entry, looked up): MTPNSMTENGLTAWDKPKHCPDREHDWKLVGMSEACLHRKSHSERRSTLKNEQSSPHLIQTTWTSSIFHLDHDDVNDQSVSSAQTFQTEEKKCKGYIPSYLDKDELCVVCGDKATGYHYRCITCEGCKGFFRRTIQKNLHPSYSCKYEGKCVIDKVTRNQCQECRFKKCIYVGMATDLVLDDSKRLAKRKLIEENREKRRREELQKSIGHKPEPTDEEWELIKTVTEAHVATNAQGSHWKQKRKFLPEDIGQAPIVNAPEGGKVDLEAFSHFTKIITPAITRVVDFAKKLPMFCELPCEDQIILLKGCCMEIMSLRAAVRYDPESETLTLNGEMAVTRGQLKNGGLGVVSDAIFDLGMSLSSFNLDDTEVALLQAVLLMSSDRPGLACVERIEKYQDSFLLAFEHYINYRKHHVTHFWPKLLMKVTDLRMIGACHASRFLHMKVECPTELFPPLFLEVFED
# In short: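 TR-UAS-bla GripTite HEK 293 cells (2500/well, medium with 2% charcoal/dextran FBS) were treated in agonist mode for 18 h at 37 C, titrated. Beta-lactamase was read by CCF4 ratio after 2 h; normalized to 10 nM T3 (100%) and DMSO, Hill-fitted for EC50 and efficacy.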
# [4] = biological target: Cytochrome P450 3A4 (Homo sapiens) (UniProt P08684); assay: qHTS Assay for Inhibitors and Substrates of Cytochrome P450 3A4 (AID 884); further: nearly all actives have a fitted effect of over 50% in size
# Chain of Cytochrome P450 3A4 (Homo sapiens) (P08684 whole entry, looked up): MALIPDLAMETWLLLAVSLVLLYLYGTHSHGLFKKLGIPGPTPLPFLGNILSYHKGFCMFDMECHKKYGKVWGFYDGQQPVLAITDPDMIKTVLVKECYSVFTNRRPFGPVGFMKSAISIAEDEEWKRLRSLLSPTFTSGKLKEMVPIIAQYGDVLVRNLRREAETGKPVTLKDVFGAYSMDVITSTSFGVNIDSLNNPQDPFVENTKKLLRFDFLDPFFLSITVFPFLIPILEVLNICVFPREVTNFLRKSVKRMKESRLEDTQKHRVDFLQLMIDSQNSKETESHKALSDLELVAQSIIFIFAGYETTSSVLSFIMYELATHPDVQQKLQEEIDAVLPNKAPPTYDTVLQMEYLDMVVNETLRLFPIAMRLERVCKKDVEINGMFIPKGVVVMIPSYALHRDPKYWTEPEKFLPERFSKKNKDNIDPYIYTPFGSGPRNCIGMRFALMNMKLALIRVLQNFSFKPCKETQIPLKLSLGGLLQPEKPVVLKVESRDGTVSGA
# In short: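 20 nM human CYP3A4 with 25 uM Luciferin-PPXE (at KM) in 200 mM KPO4, preincubated 10 min with compound; NADPH regeneration started a 60 min RT reaction. Luciferin detected by luminescence, normalized to 57 uM ketoconazole as full inhibition.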
# [5] = Cell Viability - LYMP2-026 (AID 989); further: potency means the concentration at half of the fitted maximal effect; nearly all actives have a fitted effect of over 50% in size
# In short: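 Human lymphoblastoid cells (2500/well) in complete medium were preincubated 5 hr at 37 C, then exposed to compounds for 24 hr at 37 C. Cellular ATP was read by CellTiter-Glo luminescence; AC50 from Hill-equation fits of concentration-response data.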
# [6] = biological target: Glucocorticoid receptor (Homo sapiens) (UniProt P04150); assay: qHTS assay for small molecule agonists of glucocorticoid receptor signaling (AID 588532; active means well fitted curve in the direction sought with a large enough effect in the signal ratio, with a control signal flat; the % refers to the signal ratio); conditions: HeLa MMTV-bla, beta-lactamase ratio, agonist, 18 h; activation: stronger effect = higher value, percent of dexamethasone control, DMSO zero
# Chain of Glucocorticoid receptor (Homo sapiens) (P04150 whole entry, looked up): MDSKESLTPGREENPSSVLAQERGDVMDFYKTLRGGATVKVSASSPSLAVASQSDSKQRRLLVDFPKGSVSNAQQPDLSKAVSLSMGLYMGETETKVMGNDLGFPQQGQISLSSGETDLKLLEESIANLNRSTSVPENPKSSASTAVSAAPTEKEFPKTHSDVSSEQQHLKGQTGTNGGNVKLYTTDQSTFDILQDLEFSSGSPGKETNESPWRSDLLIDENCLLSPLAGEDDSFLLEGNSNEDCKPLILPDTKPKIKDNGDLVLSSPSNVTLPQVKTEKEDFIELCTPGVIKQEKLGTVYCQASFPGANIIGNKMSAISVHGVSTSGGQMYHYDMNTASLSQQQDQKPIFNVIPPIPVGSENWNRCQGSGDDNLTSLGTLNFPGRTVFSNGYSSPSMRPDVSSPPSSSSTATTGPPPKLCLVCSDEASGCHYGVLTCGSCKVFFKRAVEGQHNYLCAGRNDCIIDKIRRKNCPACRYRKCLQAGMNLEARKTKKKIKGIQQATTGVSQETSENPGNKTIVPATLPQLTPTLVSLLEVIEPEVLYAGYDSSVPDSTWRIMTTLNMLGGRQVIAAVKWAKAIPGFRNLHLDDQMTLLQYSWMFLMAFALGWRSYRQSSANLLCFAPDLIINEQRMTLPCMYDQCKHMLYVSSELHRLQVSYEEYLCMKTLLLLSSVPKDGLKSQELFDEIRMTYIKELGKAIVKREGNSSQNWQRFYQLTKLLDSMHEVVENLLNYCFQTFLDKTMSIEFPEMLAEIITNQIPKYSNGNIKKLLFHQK
# In short: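 MMTV-bla HeLa, beta-lactamase reporter; medium with 1% charcoal/dextran-stripped FBS; cpds up to 92 uM, 18 h, 37 C; CCF4 readout 460/530 nm; Hill fit → EC50, efficacy vs 0.1 uM dexamethasone = 100%.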
# [7] = biological target: Vitamin D3 receptor (Homo sapiens) (UniProt P11473); assay: qHTS assay for small molecule antagonists of vitamin D receptor signaling (AID 588541; calls by dose curve;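 further: receptor activated by calcitriol during compound treatment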)
# In short: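 VDR-UAS-bla HEK293T cells (2000/well, 2% charcoal-stripped FBS) were treated with titrated compounds plus 1-alpha,25-dihydroxyvitamin D3 (50 nM or 3 nM final) for 16 h at 37 C. CCF4 beta-lactamase fluorescence was read; Hill fits gave IC50.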
# [8] = qHTS assay for small molecule antagonists of retinoid X receptor alpha signaling (AID 588546; active means well fitted inhibition curve with a large enough effect in the signal ratio, with a control signal flat, not every such curve was filed as active; the % refers to the signal ratio;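 further: cells stimulated with 9-cis-retinoic acid as agonist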); conditions: HEK293T RXRa-UAS-bla, beta-lactamase ratio, antagonist mode; measured here: W530 green channel, cytotoxicity proxy
# In short: (§1)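 Beta-lactamase reporter inhibition, read as CCF4 fluorescence ratio (ex 405, em 460/530 nm) after 2 h at RT. HEK293T UAS-bla cells, 2500/well, were stimulated with 9-cis-RA at 500 or 100 nM final alongside test compound for 18 h at 37 C.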
# [9] = biological target: Retinoic acid receptor RXR-alpha (Homo sapiens) (UniProt P19793); assay: as above; conditions: HEK293T RXRa-UAS-bla, beta-lactamase ratio, antagonist mode
# Chain of Retinoic acid receptor RXR-alpha (Homo sapiens) (P19793 whole entry, looked up): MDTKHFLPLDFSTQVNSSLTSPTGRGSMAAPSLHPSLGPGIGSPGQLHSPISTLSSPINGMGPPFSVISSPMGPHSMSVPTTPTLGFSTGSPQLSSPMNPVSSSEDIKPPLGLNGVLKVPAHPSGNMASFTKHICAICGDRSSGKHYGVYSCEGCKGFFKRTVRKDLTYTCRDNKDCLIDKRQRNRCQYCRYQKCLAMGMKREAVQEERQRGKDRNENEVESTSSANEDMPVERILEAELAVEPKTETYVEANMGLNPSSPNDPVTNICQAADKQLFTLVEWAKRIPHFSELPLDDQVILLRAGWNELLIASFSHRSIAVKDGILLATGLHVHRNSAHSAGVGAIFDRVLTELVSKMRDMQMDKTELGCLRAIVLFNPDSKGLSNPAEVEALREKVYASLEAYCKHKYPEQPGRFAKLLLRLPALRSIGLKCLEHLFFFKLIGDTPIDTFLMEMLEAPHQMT
# In short: as §1
# [10] = biological target: Thyroid hormone receptor beta (Homo sapiens) (UniProt P10828); assay: qHTS assay for small molecule antagonists of thyroid hormone receptor beta signaling (AID 588547; active means well fitted inhibition curve with a large enough effect in the signal ratio, with a control signal flat, not every such curve was filed as active; the % refers to the signal ratio;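 further: cells stimulated with 0.4 nM T3 agonist during compound exposure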); conditions: TR-UAS-bla HEK293, beta-lactamase ratio, antagonist mode, 18 h
# In short: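 TR-UAS-bla GripTite HEK293 cells in 2% charcoal/dextran FBS medium were preincubated 4 h at 37 C, given compound (0.59 nM to 92 uM) plus 0.4 nM T3 (final) for 18 h, then CCF4 for 2 h at RT; Hill fit gave IC50.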
# [11] = biological target: Nuclear receptor subfamily 1 group I member 2 (Rattus norvegicus) (UniProt Q9R1A7); assay: qHTS assay for small molecule activators of the rat pregnane X receptor (rPXR) signaling pathway (AID 651751; call rule not given here); conditions: rPXR reporter cells, luciferase (One-Glo), 24 h
# Chain of Nuclear receptor subfamily 1 group I member 2 (Rattus norvegicus) (Q9R1A7 whole entry, looked up): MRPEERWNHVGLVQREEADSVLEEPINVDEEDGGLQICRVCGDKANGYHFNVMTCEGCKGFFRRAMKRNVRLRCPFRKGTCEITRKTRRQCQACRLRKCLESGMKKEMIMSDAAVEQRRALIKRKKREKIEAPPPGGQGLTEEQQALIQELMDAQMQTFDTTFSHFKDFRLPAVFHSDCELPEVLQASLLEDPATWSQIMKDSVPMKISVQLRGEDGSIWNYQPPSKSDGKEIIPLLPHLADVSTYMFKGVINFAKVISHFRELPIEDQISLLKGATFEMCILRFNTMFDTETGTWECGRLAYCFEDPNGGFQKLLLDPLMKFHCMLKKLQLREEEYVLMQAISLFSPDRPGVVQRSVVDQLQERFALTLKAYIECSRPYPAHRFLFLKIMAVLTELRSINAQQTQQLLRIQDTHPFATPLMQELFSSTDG
# [12] = qHTS assay for small molecule activators of the human pregnane X receptor (PXR) signaling pathway (AID 720659; call rule not given here)
# [13] = biological target: Guanine nucleotide-binding protein G(i) subunit alpha-1 (Homo sapiens) (UniProt P63096); assay: qHTS Assay for Inhibitors of RGS12 GoLoco Motif Activity (Green Fluorophore) (AID 879); further: potency means the concentration at half of the fitted maximal effect
# Chain of Guanine nucleotide-binding protein G(i) subunit alpha-1 (Homo sapiens) (P63096 whole entry, looked up): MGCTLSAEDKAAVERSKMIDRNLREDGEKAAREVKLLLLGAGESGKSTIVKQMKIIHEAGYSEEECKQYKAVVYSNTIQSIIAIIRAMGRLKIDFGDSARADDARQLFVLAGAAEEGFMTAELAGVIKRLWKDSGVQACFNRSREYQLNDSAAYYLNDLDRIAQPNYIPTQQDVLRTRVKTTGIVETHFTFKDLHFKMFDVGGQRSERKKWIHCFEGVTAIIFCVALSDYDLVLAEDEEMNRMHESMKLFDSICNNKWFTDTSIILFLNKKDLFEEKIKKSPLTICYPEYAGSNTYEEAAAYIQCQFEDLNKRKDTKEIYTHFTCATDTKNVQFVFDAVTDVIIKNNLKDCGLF
# In short: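 Fluorescence polarization assay: 50 nM Gαi1 with 10 nM FITC-labeled RGS12 GoLoco peptide in 10 mM Tris pH 7.5, 150 mM NaCl, 0.1 mM GDP, 0.05% NP40, 10 min at room temperature with compound.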
# [14] = biological target: Pyruvate kinase (Leishmania mexicana) (UniProt Q27686); assay: qHTS Validation Assay for Inhibitors of Leishmania Mexicana Pyruvate Kinase (AID 945)
# Chain of Pyruvate kinase (Leishmania mexicana) (Q27686 2-499 E452W): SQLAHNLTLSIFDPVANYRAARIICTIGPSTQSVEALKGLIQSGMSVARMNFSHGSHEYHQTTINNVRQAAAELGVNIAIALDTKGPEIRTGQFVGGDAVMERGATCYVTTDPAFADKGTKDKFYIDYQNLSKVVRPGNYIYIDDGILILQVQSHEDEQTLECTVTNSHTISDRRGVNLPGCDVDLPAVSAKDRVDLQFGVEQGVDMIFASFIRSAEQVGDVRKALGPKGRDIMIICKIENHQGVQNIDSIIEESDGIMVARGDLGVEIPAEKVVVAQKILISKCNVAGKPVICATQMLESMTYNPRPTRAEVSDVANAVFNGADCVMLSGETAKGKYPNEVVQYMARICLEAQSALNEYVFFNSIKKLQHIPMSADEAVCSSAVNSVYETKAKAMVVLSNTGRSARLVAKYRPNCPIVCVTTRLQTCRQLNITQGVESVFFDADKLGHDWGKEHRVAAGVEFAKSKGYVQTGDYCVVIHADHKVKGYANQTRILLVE
# In short: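 The enzyme is a highly purified E451W mutant of LmPYK used at 0.2 nM. It converts 0.5 mM PEP and 0.1 mM ADP over 1 h at room temperature; product ATP is quantified by luciferase luminescence relative to DMSO controls.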
# [15] = biological target: Pyruvate kinase PKM (Homo sapiens) (UniProt P14618); assay: qHTS Assay for Activators of Human Muscle Pyruvate Kinase (AID 954; active means well fitted curve in the direction sought with a large enough effect, not every such curve was filed as active)
# Chain of Pyruvate kinase PKM (Homo sapiens) (P14618 whole entry, looked up): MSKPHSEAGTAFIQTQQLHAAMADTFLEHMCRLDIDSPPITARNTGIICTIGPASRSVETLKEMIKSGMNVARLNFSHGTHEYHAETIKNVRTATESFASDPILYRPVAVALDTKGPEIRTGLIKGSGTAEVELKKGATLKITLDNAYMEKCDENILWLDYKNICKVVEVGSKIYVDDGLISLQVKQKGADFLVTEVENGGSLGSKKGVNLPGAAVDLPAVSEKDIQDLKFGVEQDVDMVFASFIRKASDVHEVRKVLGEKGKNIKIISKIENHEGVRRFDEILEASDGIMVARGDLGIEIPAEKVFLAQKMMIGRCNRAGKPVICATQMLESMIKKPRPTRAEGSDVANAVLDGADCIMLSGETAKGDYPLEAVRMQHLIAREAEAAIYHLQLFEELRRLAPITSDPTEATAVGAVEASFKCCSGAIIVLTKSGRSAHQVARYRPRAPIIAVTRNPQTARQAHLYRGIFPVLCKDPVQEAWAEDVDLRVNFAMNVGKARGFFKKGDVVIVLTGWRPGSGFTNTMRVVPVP
# In short: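 Purified human PKM2 (0.1 nM) with 0.5 mM PEP (Km) and 0.1 mM ADP in 50 mM imidazole pH 7.2, KCl, MgCl2, 1 h at room temperature; ATP formed read by coupled luciferase luminescence. Normalized to no-enzyme/110 uM thiadiazolimine inhibition; 0.3 nM enzyme column for activation.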
# [16] = biological target: Alpha-galactosidase A (Homo sapiens) (UniProt P06280); assay: Counterscreen for Glucocerebrosidase Inhibitors: qHTS Assay for Human alpha-Galactosidase at pH 4.5 (AID 992)
# Chain of Alpha-galactosidase A (Homo sapiens) (P06280 whole entry, looked up): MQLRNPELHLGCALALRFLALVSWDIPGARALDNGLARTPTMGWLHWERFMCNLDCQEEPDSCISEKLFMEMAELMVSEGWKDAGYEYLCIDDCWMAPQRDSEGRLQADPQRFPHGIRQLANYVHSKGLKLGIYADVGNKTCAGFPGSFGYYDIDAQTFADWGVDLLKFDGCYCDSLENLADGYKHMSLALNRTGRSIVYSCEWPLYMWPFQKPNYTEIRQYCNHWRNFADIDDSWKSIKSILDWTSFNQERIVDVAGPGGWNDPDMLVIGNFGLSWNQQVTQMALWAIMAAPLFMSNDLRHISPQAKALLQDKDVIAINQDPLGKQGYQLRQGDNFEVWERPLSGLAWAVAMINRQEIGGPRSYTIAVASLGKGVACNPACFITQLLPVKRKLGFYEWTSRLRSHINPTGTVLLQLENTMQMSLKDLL
# In short: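 Human enzyme (2 nM) with 80 uM 4-methylumbelliferyl alpha-D-galactopyranoside in 50 mM citric acid, 0.005% Tween-20, pH 4.5, 20 min at room temperature. Compounds 0.7 nM–77 uM; fluorescence Ex 365/Em 440 after pH 10 stop; AC50 from Hill fits.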
# [17] = biological target: alpha-glucosidase (Oryza sativa, rice) (UniProt Q653V4); assay: Counterscreen for Glucocerebrosidase Inhibitors: qHTS Assay for Rice alpha-Glucosidase at pH 5.0 (AID 997)
# In short: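 Rice alpha-glucosidase (4 nM final) with 400 uM 4-methylumbelliferyl-alpha-D-glucopyranoside in citrate buffer pH 5.0, 20 min at room temperature, stopped at pH 10; fluorescence 365/440 nm, compounds 0.7 nM–77 uM, AC50 from Hill fits.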
# [18] = biological target: Bile acid receptor (Homo sapiens) (UniProt Q96RI1); assay: qHTS assay for small molecule agonists of farnesoid X receptor signaling (AID 588527; calls by dose curve); conditions: HEK293T FXR-UAS-bla, beta-lactamase ratio, 16 h; activation: stronger effect = higher value
# In short: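 FXR-UAS-bla HEK293T cells (10% dialyzed FBS) preincubated 5-7 h at 37 C, then compounds at up to 92 uM for 16 h at 37 C. CCF4 beta-lactamase read-out after 2 h RT. Normalized to chenodeoxycholic acid (100 uM) and DMSO; Hill fit gave EC50 and efficacy.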
# [19] = qHTS assay for small molecule activators of the nuclear factor-kappa B (NF-kB) signaling pathway (AID 651749; active means well fitted activation curve with a large enough effect in the signal ratio; the % refers to the signal ratio); conditions: NF-kB-bla ME-180 cells, beta-lactamase FRET ratio, 16 h; activation: stronger effect = higher value
# In short: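 ME-180 cells stably carrying a beta-lactamase reporter under an NF-kB response element were exposed to compound or DMSO vehicle for 16 hr at 37C, 5% CO2. Pathway activation was read by FRET, since reporter expression disrupts FRET.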
compound,measurement,setting,value
[Cd+2].[Cl-].[Cl-],caspase-3 activation,[1],-2.73% (inactive)
same,outcome,[2],inactive
same,Potency,[3],inactive
O=[N+]([O-])C(Br)Br,Potency,[4],inactive
same,Potency,[5],20 µM (active)
same,activation,[6],-5.74% (inactive)
same,Potency,[7],inactive
same,outcome,[2],inactive
same,Potency,[3],inactive
same,max response,[8],-6.12%
same,max response,[9],3.78% (inactive)
same,activity change % (negative = inhibition),[10],4.06% (inactive)
same,max response,[11],1.81% (inactive)
same,outcome,[12],inactive
C[N+]1(C)CCO[C@@](O)(c2ccc(-c3ccc([C@]4(O)C[N+](C)(C)CCO4)cc3)cc2)C1,Potency,[13],inactive
same,Potency,[14],inactive
same,outcome,[15],inactive
same,outcome,[16],inactive
same,outcome,[17],inactive
ClC1=C(Cl)C2(Cl)C3C(Cl)C(Cl)CC3C1(Cl)C2(Cl)Cl (configuration not stated),caspase-3 activation,[1],81.5% (active)
same,Potency,[7],inactive
same,outcome,[2],inactive
C(=NC1CCCCC1)=NC1CCCCC1,activation,[18],1.63% (inactive)
same,Potency,[7],inactive
same,Potency,[3],inactive
same,activity change % (negative = inhibition),[10],-20.1% (inactive) and -3.06% (inactive)
same,activation,[19],0.442% (inactive) and -0.633% (inactive)
same,max response,[11],0.443% (inactive) and 0.275% (inactive)
same,outcome,[12],inactive
Oc1cc2c(cc1O)[C@H]1c3ccccc3CN[C@@H]1CC2,Potency,[13],inactive
same,Potency,[14],inactive
same,outcome,[16],inactive
same,outcome,[17],inactive
O[C@@H]1CCCC[C@H]1N1CCC(c2ccccc2)CC1,Potency,[13],inactive
same,Potency,[14],inactive
same,outcome,[15],inactive
same,outcome,[16],inactive
same,outcome,[17],inactive
C[C@@H]1O[C@@H](O[C@H]2C[C@@H](O)[C@]3(CO)[C@@H]4[C@@H](O)C[C@]5(C)[C@H](C6=CC(=O)OC6)CC[C@@]5(O)[C@H]4CC[C@@]3(O)C2)[C@H](O)[C@H](O)[C@@H]1O,Potency,[13],inactive
same,Potency,[14],inactive
same,outcome,[15],inactive
same,outcome,[16],inactive
same,outcome,[17],inactive
CCCCCCCCCCCCCC(=O)O[C@H]1[C@@H](C)[C@@]2(O)[C@@H](C=C(CO)C[C@]3(O)C(=O)C(C)=C[C@@H]23)C2C(C)(C)[C@]21OC(C)=O (some centres not stated),Potency,[13],inactive
same,Potency,[14],inactive
same,outcome,[15],inactive
same,outcome,[16],inactive
same,outcome,[17],inactive
COC[C@H]1OC(=O)c2coc3c2[C@@]1(C)C1=C(C3=O)[C@H]2CCC(=O)[C@@]2(C)C[C@H]1OC(C)=O,Potency,[13],25.1 µM (active)
same,Potency,[14],inactive
same,outcome,[15],inactive
same,outcome,[16],inactive
same,outcome,[17],inactive
C[C@]12Cc3cn4c(nc3C=C1CC[C@H]1[C@@H]2CC[C@@]2(C)[C@H]1CC[C@@]2(O)C#N)nc1ccccc14,Potency,[13],inactive
same,Potency,[14],inactive
same,outcome,[16],inactive
same,outcome,[17],inactive
